# FLuc counter: counter-screen for miR-21 project: firefly luciferase inhibitors or activators | 6.9% of 360,000 active | Potency, µM (top dose mostly 57.5 µM), for the others: top-dose activity change, negative = inhibition, hits mostly inhibitors | purified FLuc, Km substrates, luminescence inhibition;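 note: plate controls were vehicle for no effect and reference inhibitor for full effect; nearly all actives have a fitted effect of over 55% in size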
# Target sequence (P08659 whole entry, looked up): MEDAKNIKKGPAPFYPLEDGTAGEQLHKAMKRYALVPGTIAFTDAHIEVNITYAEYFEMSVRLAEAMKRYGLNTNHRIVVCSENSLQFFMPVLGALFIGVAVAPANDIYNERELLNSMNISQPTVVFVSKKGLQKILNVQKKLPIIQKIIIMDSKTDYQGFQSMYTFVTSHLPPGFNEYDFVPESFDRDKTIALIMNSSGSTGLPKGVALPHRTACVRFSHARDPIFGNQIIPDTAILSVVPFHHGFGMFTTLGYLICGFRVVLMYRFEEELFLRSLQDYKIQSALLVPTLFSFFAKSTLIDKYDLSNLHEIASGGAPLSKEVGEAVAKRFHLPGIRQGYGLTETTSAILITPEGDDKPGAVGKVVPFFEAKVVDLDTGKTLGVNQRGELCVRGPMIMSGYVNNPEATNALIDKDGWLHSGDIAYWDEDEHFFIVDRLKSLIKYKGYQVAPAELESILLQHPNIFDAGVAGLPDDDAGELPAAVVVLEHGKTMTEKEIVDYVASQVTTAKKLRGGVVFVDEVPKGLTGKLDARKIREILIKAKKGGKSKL
#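 Biochemical qHTS of compounds, final roughly 60 µM downward over six points, against 10 nM purified firefly luciferase using Km concentrations of substrates (10 uM D-luciferin, 10 uM ATP) in Tris acetate pH 7.5 buffer; luminescence output.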
# Luc counter: blocks Kinase-Glo luciferase, a counter-screen artifact. AID 1379. Potency, µM (doses to about 38.3 µM), without a hit: at the top dose activity change, negative = inhibition, actives largely listed as inhibitors. Kinase-Glo luciferase, ATP luminescence, 8 min. 0.28% of 200,000 active. Q27757; note: % is set by controls: 0 for no effect and ±100 for the full control effect; nearly all actives have a fitted effect of over 60% in size
#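 Substrate mix (final 50 mM imidazole pH 7.2, 50 mM KCl, 7 mM MgCl2, 10 uM ATP, 0.01% Tween 20, 0.05% BSA) plus pin-tool compound, then Kinase-Glo detection mix; 8 min ambient, luminescence read.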
# ELG1 genotox: induces genotoxicity in HEK293T cells with luciferase-tagged ELG1. AID 504466. HEK293T ELG1-luciferase reporter, luminescence, 16 h. 1.3% of 330,000 active. Potency, µM (doses to about 46 µM), for the others: at the highest dose activity change, positive = activation, usual class: activators; note: % of control where 0% means no effect; nearly all actives have a fitted effect of over 60% in size
#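 HEK293T cells expressing luciferase-tagged ELG1 were treated with compound or DMSO for 16 hr at 37°C. Luciferase activity was then read after 30 min with ONE-Glo at room temperature; rising signal flags genetic stress.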
# SMN2 splice up: SMN2 splice variant enhancement; Potency, µM (doses to about 46.1 µM), inactives show top-dose activity change, positive = activation, usual class: activators; AID 1458; 2.8% of 210,000 active; HEK293 SMN2-luciferase splicing reporter, luminescence, 30-36 h; note: % of control where 0% means no effect; nearly all actives have a fitted effect of over 55% in size
#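 HEK293 cells carry an SMN2 […]–luciferase reporter in which exon 7 inclusion puts luciferase in frame. Cells were plated 10-12 h before compound addition, then incubated 30-36 h at 37C. ONE-Glo luminescence was read; sodium butyrate at 4.5 mM final served as control.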
# NPC1 promoter act: activates the NPC1 promoter; Huh7 NPC1 promoter luciferase reporter, 24 h; Potency, µM (doses to about 9.22 µM), for the others: top-dose activation, most hits filed as activators; 2.4% of 320,000 active; note: % of control where 0% means no effect; nearly all actives have a fitted effect of over 60% in size
#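 In 1536-well qHTS, Huh7 cells harboring an NPC1 promoter–luciferase construct received compound for 24 h; activation was quantified by luminescence following luciferase reagent addition.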
# Rab9 promoter act: activates the Rab9 promoter; Potency, µM (titrated, usually from 9.22 µM), inactives show top-dose activation, negative = inhibition, usual class: activators; Huh7 Rab9 promoter-luciferase reporter, luminescence, 24 h; AID 485297; 2.8% of 320,000 active; note: % of control where 0% means no effect; nearly all actives have a fitted effect of over 60% in size
#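 Huh7 cells stably carrying Rab9 promoter–luciferase reporter, plated 1500 cells/well, compound added after 2 h and incubated 24 h at 37 °C; luciferase luminescence then read after 10 min with detection reagent.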
# Active calls of the source: *; ? = inconclusive; . = not tested or not shown; [ ] = dose if it differs, or a comment. Sampled rows, rich in hits. Any-hit rate of the full collection: about 7.4%. Calls come from the whole dose curve; as a rule, active = well fitted curve in the direction sought with a large enough effect; inconclusive = small, poorly fitted or top-dose-only effect, or another doubt; inactive = no such curve, though single readings can be large; an effect the other way counts as inactive or inconclusive. Potency is the fitted concentration of half-maximal effect.
SMILES,FLuc counter,Luc counter,ELG1 genotox,SMN2 splice up,NPC1 promoter act,Rab9 promoter act
C/C(=N\NC(=O)c1ccc(O)cc1)c1cccc(NC(=O)c2ccccc2C)c1,2.7µM*,.,7%,.,0%,?
O=C(/C=C/c1ccc(O)cc1)c1cccs1,.,5.6µM*,.,.,.,.
COC(=O)NC(c1ccccc1)C1(C(=O)OC)C(=O)Cc2ccccc21 (stereo unspecified),.,1%,.,17%,.,.
COc1ccc2nc(NC(=S)N(C)C)sc2c1,1.9µM*,-5%,0.82µM*,-18%,0.71µM*,0.63µM*
O=C(/C=C/c1ccc(Cl)cc1Cl)n1cccn1,3.8µM*,-14%,16%,15%,-1%,-1%
CCN(CC)CCCN(c1ccccc1)C1Cc2ccccc2C1,.,.,.,.,-14%[46.1 µM],-25%[46.1 µM]
Cc1ccc(-n2cc(CNCC3CC(=O)N(C4CC4)C3)c(-c3cccc(C)c3)n2)cc1 (stereo unspecified),21µM*,.,-4%,.,-5%,9%
CSc1nsc(SCC(=O)Nc2ccc(C(C)=O)cc2)n1,21µM*,-2%,8.2µM*,13µM*,24%,15%
CC(C)(C)c1ccc(OCC(=O)NCC2(N3CCOCC3)CCCCC2)cc1,1%,.,.,.,.,.
CCCn1c(-c2ccc(F)cc2)nc2c(NC(C)CN(C)C)nc(C)nc21 (stereo unspecified),.,-2%,.,-4%,.,.
CCOC(=O)C(=O)C1(C(=O)OCC)Oc2cc(OC)cc(OC)c2C(=O)C1c1ccccc1 (stereo unspecified),.,-2%,.,-12%,.,.
Cc1ccc(C(=O)CSc2ccccn2)cc1,6.7µM*,-2%,?,?,?,3.5µM*
Cc1cc(N)n(-c2nc3ccccc3s2)n1,-2%,-1%,-13%,.,-10%,-11%
Cc1c(C(=O)/C=C/N(C)C)nnn1-c1ccc(Cl)cc1Cl,?,.,7%,.,-7%,-1%
COc1cc2c(cc1NC(=O)c1ccc3c(c1)OCO3)oc1ccccc12,6.7µM*,-1%,12µM*,14µM*,?,3.2µM*
Cc1cc(C)c2nc(N3CCC(C(=O)NCCCN4CCCC4=O)CC3)sc2c1,?,.,0%,.,-8%,-4%
Cc1cc(OCC(=O)Nc2ccc(C(=O)OC3CCCCC3)cc2)ccc1Cl,-5%,.,.,-7%,.,.
CNC(=O)COc1ccccc1C(=O)Nc1ccc2c(c1)oc1ccccc12,3.8µM*,1%,1%,-12%,-18%,-38%
CC(=O)Nc1ccc(-c2nc3ccc(NC(C)=O)cc3o2)cc1,?,.,?,.,2.5µM*,2µM*
COc1ccc(CCNC(=S)NCc2cccs2)cc1OC,2%,1%,-4%,-7%,-1%,-2%
CN(C)c1ccc(/C=C2\CCCc3c2nc2ccccc2c3C(=O)O)cc1,4.3µM*,.,12µM*,.,2.5µM*,0.89µM*
O=C(CSc1nc2c([nH]c3ccccc32)c(=O)n1-c1ccccc1)N1CCCCC1,-2%,.,.,.,.,.
O=C(CCNc1ccc(F)c(Cl)c1)c1ccco1,-3%,-1%,-2%,-2%,-4%,0%
C=C(C)C(O)/C=C/c1ccc(Br)cc1 (stereo unspecified),.,-5%,.,-4%,.,.
C/C(=N/OC(=O)C1CC12CCC2)c1ccc(Br)cc1 (stereo unspecified),6.7µM*,3%,-4%,15%,-1%,2%
SMILES,FLuc counter,Luc counter,ELG1 genotox,SMN2 splice up,NPC1 promoter act,Rab9 promoter act
CC(C)N=c1scc(-c2ccco2)n1/N=C/c1ccc(O)c(O)c1,9.5µM*,-5%,?,?,3%,-19%
CCc1ccc(/C=C/C(=O)c2ccc(N3CCOCC3)cc2)cc1,1.5µM*,1%,2%,-31%,1%,-1%
CCn1nc(NS(=O)(=O)c2ccccc2)c2cc3ccc(C)cc3nc21,?,.,0%,.,-4%,-6%
Cc1ccc2c(c1)C(=O)[C@@]1(O)CCN(c3ccccc3)C1=N2,.,0%,.,.,.,.
CCOc1ccccc1NC(=O)CN1C(=O)COc2ccc(S(=O)(=O)N3CCCCCC3)cc21,-9%,.,.,.,.,.
CC1(C(=O)O)COC(c2ccc(Cl)cc2)OC1 (stereo unspecified),2%,.,-1%,.,-2%,-6%
COc1ccc(N/C=C2/CCCCC2=O)cc1,15µM*,-27%,3%,42%,?,?
N#C/C(=C\c1cccc(O)c1)c1nc2ccccc2o1,8.5µM*,.,11%,.,-2%,-10%
Nc1c(C(=O)N2CCOCC2)sc2nc3c(cc12)CCCC3,0.48µM*,.,0.58µM*,.,0.35µM*,0.11µM*
CCC(=O)Nc1ccc2oc(-c3cccnc3)nc2c1,17µM*,.,?,.,?,3.5µM*
COC(=O)c1ccc(N/C(C)=C/C(=O)c2ccc(C)o2)cc1,12µM*,0%,18%,20%,0%,1%
CCOC(=O)C1CCN(c2c(C(=O)c3ccc(C)cc3)cnc3ccc(F)cc23)CC1,2%,.,.,3%,.,.
CCC(=O)N1CCN(c2nc3ccc(Br)cc3s2)CC1,15µM*,.,?,.,?,?
COCCNC(=O)c1cc2cc(Br)cc(Br)c2oc1=O,-3%,1%,2%,12%,2%,11%
O=C(Nc1nnc(CSCc2ccc(Cl)cc2)s1)c1cccc([N+](=O)[O-])c1,-14%,0%,-3%,-23%,6%,-2%
O=c1[nH]c(-c2cccnc2)nc2ccccc12,-2%,-1%,0%,1%,0%,-7%
Cc1cc(OCC(F)(F)C(F)(F)C(F)(F)C(F)F)nc(N)n1,17µM*,-5%,5%,5%,-5%,-5%
Cc1ccc(S(=O)(=O)O/N=C2/CCCc3occc32)cc1,5%,2%,3%,3%,-4%,3%
COc1ccc(-c2c(C)nc3c(-c4ccsc4)cnn3c2N)cc1,0.6µM*,.,1.8µM*,.,0.32µM*,0.25µM*
CCOCC(=O)Nc1ccc(-c2cn3c(C)csc3n2)cc1,17µM*,.,.,.,.,.
CCOc1cccc(-c2cc(-c3n[nH]c(=S)n3CC)c3ccccc3n2)c1,12µM*,-4%,-10%,-16%,8%,-6%
CCC(=O)Nc1ccc(NC(=O)c2cccc3c(Br)cccc23)cc1,-3%,.,7%,.,3%,7%
O=C(Nc1ccc(NC(=O)c2ccccc2Br)cc1)c1ccccc1,-5%,.,?,.,23%,16%
Cc1cc(C)cc(NC(=O)CSc2ncc(S(=O)(=O)c3ccccc3)c(=O)[nH]2)c1,-6%,4%,1%,-4%,1%,-4%

# Compound activity: PubChem, National Center for Advancing Translational Sciences (NCATS)
